What was measured:
Experiment in all cases: PBM binding z-score (relative to random genomic background probes); higher = stronger binding; sequences stand for … in GC…GCGATTGACAGCGTAGAATGAAGG
[1] = tested on: FXR:RXRa (NR concentration 270 nM, RXRa partner concentration 90 nM)
How it was run: (§1)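 Binding z-scores take random background probes as their reference. They come from custom Agilent 4×180K protein-binding microarrays incubated 1 h with ligand-free nuclear receptor dimers, with antibodies against each partner (one per run) detecting binding. Scanned fluorescence was regression-normalized.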

[2] = tested on: LXRa:RXRa (NR concentration 270 nM, RXRa partner concentration 90 nM)
How it was run: as §1

[3] = tested on: LXRa homodimer (NR concentration 270 nM)
How it was run: as §1

[4] = tested on: LXRb:RXRa (NR concentration 270 nM, RXRa partner concentration 90 nM)
How it was run: as §1

[5] = tested on: LXRb homodimer (NR concentration 270 nM)
How it was run: as §1

[6] = tested on: PPARa:RXRa (NR concentration 270 nM, RXRa partner concentration 90 nM)
How it was run: as §1

[7] = tested on: PPARg:RXRa (NR concentration 180 nM, RXRa partner concentration 90 nM)
How it was run: as §1

[8] = tested on: PPARg:RXRa 270nM:90nM, anti-RXR (NR concentration 270 nM, RXRa partner concentration 90 nM)
How it was run: as §1

[9] = tested on: PPARg:RXRa 30nM:10nM, anti-RXR (NR concentration 30 nM, RXRa partner concentration 10 nM)
How it was run: as §1

[10] = tested on: PPARg:RXRa 90nM:30nM, anti-RXR (NR concentration 90 nM, RXRa partner concentration 30 nM)
How it was run: as §1

[11] = tested on: PPARg:RXRa DBDmut IVT, anti-RXR (DBD mutation: RXRa K156A/R161A, NR concentration 270 nM, RXRa partner concentration 90 nM)
How it was run: as §1

[12] = tested on: PPARg:RXRa IVT, anti-PPARg (NR concentration 270 nM, RXRa partner concentration 90 nM)
How it was run: as §1

[13] = tested on: PPARg DBDmut:RXRa IVT, anti-PPARg (DBD mutation: PPARg1 K132A/R137A, NR concentration 270 nM, RXRa partner concentration 90 nM)
How it was run: as §1

[14] = tested on: PPARg DBDmut IVT, anti-PPARg (DBD mutation: PPARg1 K132A/R137A, NR concentration 270 nM)
How it was run: as §1

[15] = tested on: PPARg homodimer (NR concentration 180 nM)
How it was run: as §1

[16] = tested on: PXR:RXRa (NR concentration 270 nM, RXRa partner concentration 90 nM)
How it was run: as §1

[17] = tested on: PXR homodimer (NR concentration 270 nM)
How it was run: as §1

[18] = tested on: RARa:RXR (NR concentration 270 nM, RXRa partner concentration 90 nM)
How it was run: as §1

[19] = tested on: RARa homodimer (NR concentration 270 nM)
How it was run: as §1

[20] = tested on: RARb:RXRa (NR concentration 270 nM, RXRa partner concentration 90 nM)
How it was run: as §1

Row | Sequence | PBM binding z-score [1] | PBM binding z-score [2] | PBM binding z-score [3] | PBM binding z-score [4] | PBM binding z-score [5] | PBM binding z-score [6] | PBM binding z-score [7] | PBM binding z-score [8] | PBM binding z-score [9] | PBM binding z-score [10] | PBM binding z-score [11] | PBM binding z-score [12] | PBM binding z-score [13] | PBM binding z-score [14] | PBM binding z-score [15] | PBM binding z-score [16] | PBM binding z-score [17] | PBM binding z-score [18] | PBM binding z-score [19] | PBM binding z-score [20]
1 | ATACCAAGCTGATCGTGAGGTCGTTGATACTAAC | 0.705 | 0.688 | 0.391 | 0.818 | -0.351 | 0.693 | 0.178 | -0.0256 | -0.198 | -0.0126 | -0.185 | 0.0581 | 0.404 | 0.536 | 0.45 | 1.49 | 1.06 | 1.26 | 0.317 | 0.454
2 | CCTAGCAGGTCAATCTGGGTCACTCAAGGCTTGA | 5.49 | 6.27 | 1.3 | 4.34 | 0.627 | 4.97 | 4.83 | 5.3 | 2.13 | 4.43 | 5.78 | 6.18 | 1.08 | -0.626 | 2.33 | 5.31 | 0.0416 | 4.45 | 0.436 | 3.96
3 | CTACCAAGGTTAACAAGGTCGTTGATTACTATTC | 2.61 | 3.3 | 1.09 | 2.89 | 0.472 | 3.28 | 1.03 | 1.76 | 0.841 | 1.46 | 1.98 | 1.78 | 0.186 | 0.431 | 1.25 | 4.32 | 8.81 | 3.19 | 0.369 | 2.81
4 | TTAATGAGGTTATAAGATCAGGGAACGTTGCAAA | 1.87 | 1.75 | 0.416 | 1.58 | 0.291 | 3.04 | 1.96 | 2.7 | 1.97 | 2.32 | 2.84 | 2.61 | 1.48 | 1.53 | 0.917 | 1.11 | 0.494 | 1.66 | 1.23 | 1.27
5 | CAAACTAGGTCATGAGGTCAAAGTCCGCTTCCCG | 6.96 | 6.16 | 5.21 | 4.92 | 1.82 | 6.48 | 9.89 | 8.16 | 6.58 | 8.76 | 8.1 | 8.5 | 2.32 | 1.99 | 5.08 | 5.91 | 4.28 | 6.92 | 2.05 | 5.03
6 | CATACAGGGCCAGCTAGGCCAGAGTAGGGACGGC | -0.56 | -0.822 | -0.918 | -1.15 | -0.413 | -0.817 | 0.311 | -0.829 | -0.392 | -1 | -0.75 | -0.0426 | -0.139 | -0.903 | -0.651 | -0.993 | -0.765 | -0.772 | -0.751 | 0.645
7 | TCCTATAGGTAAATGCTAGGTGAAAGTCCGATCT | 0.02 | 0.489 | -0.157 | 0.379 | -0.293 | 1.16 | 0.318 | 1.7 | 2.99 | 2.19 | 2.2 | 1.3 | 0.193 | 0.879 | -0.495 | 0.0422 | -0.266 | 0.694 | 0.208 | 0.523
8 | TCATATAGGTCAAGGTGAAAGTCGAACGATATGA | 6.5 | 4.65 | 0.783 | 3.73 | 0.775 | 6.15 | 8.55 | 7.65 | 6.25 | 7.63 | 6.82 | 7.8 | 3.34 | 3.56 | 2.98 | 3.06 | 0.0786 | 3.99 | 0.732 | 4.84
9 | CCTCCAAGGTCAGCAGGTCAGTGAAAGCGACGTG | 5.51 | 3.58 | 0.385 | 2.93 | 0.111 | 4.67 | 4.14 | 4.24 | 1.49 | 2.93 | 2.44 | 3.16 | -0.182 | -1.13 | 2.56 | 3.13 | 0.806 | 4.32 | 0.668 | 5.41
10 | ATCGCTAGGTAAAGATAGTTCAGTGAATGCAAAT | -0.496 | 3.12 | -0.0972 | 0.21 | -0.672 | -0.0926 | 0.0549 | -0.523 | -0.376 | -0.332 | -0.327 | -0.329 | 0.673 | 0.059 | 0.116 | 0.306 | 0.193 | 0.173 | 0.336 | 0.139
11 | TCTAGTTGGTCACGGAGATCACACACGACGGGTA | 0.323 | 0.174 | 0.394 | 0.575 | 0.153 | 0.929 | 1.16 | 2.06 | 2.93 | 2.31 | 2.55 | 2.3 | 0.815 | 0.952 | 0.853 | 0.363 | 0.241 | 0.735 | 0.576 | 1.57
12 | GGAACGAGGGCAAAGTTGAGAGCATCTGTCGACG | 1.68 | 1.11 | -0.49 | 1.03 | -0.383 | 4.56 | 8.2 | 7.84 | 7.2 | 8.99 | 4.15 | 4.7 | 0.813 | 0.305 | 0.644 | 1.42 | -0.0151 | 2.15 | -0.358 | 2.61
13 | GCGACTGGGGCAAAGCAGGTTTCCATAAGGTTGG | -0.319 | -0.518 | -0.852 | -0.284 | -0.53 | 0.542 | 0.609 | 0.674 | -0.401 | 0.205 | 4.2 | 3.02 | -0.184 | -0.615 | -0.0282 | -0.473 | -0.449 | -0.165 | -0.557 | 0.376
